Screening results: PubChem, several laboratories
Only some compounds are listed: those with a hit (about 1.6% of all), similar ones and a draw of the others.
LYP inh 2: PTPN22 phosphatase inhibitors, primary screen, biochemical, DiFMUP fluorescence, 2 µM; inhibition, % at 2 µM; AID 640, 2007; recombinant LYP catalytic domain; 96,000 tested, 0.21% active; Tyrosine-protein phosphatase non-receptor type 22 (Homo sapiens), Q9Y2R2;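 active means inhibition at 2 µM at or above a set limit, the screen mean plus 3 SD, cut at about 24% in these data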;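 further: 0% = DMSO with enzyme and 100% = enzyme fully blocked by orthovanadate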
PLAP act: PLAP enzyme activators, biochemical, luminescence, HTS | Alkaline phosphatase, placental type (Homo sapiens), P05187 | purified PLAP enzyme, luminescent substrate read-out; hits give high values | activation fold at 20 µM | 96,000 tested, 1.2% active | AID 696, 2007; in the data active means activation fold above about 2
sEH activator: soluble epoxide hydrolase activators, primary screen, biochemical, human sEH. Bifunctional epoxide hydrolase 2 (Homo sapiens), P34913. purified human sEH enzymatic activity, activator screen. activation, % at 2 µM. 91,000 tested, 0.04% active. AID 717, 2007; in the data active means activation above about 37%
sEH inh: soluble epoxide hydrolase inhibitors, primary screen, biochemical, human sEH; recombinant human sEH enzymatic activity assay; inhibition, % at 2 µM; 91,000 tested, 0.34% active; in the data active means inhibition above about 80%
EphB4 ephrin blk: EphB4-ephrin-B2 interaction antagonists, primary screen, biochemical, TNYL-RAW peptide probe, fluorescence polarization. Ephrin type-B receptor 4 (Homo sapiens), P54760. EphB4 LBD / TNYL-RAW-Alexa532 peptide. inhibition, % at 7 µM. 97,000 tested, 0.15% active. AID 720, 2007;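 active means inhibition above the screen-wide mean inhibition plus 3 SD, cut at about 15% in these data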;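 further: 0% = DMSO wells and 100% = excess unlabeled TNYL-RAW peptide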
LYP act: LYP phosphatase activators, primary screen, biochemical, DiFMUP fluorescence, 2 µM; Tyrosine-protein phosphatase non-receptor type 22 (Homo sapiens), Q9Y2R2; recombinant LYP; 0 = plate median, 100 = signal doubled; 96,000 tested, 0.11% active; activation, % at 2 µM;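 active means activation at 2 µM above a set limit, the mean plus 5 SD, cut at about 37% in these data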
* marks the source's active call; other numbers are inactive results.

COc1ccc(-c2n[nH]c(C)c2-c2cc(OC)ccc2O)cc1 was read as LYP inh 2 3.6, PLAP act 2*, sEH activator 7.8, sEH inh -9.7, EphB4 ephrin blk -0.7 and LYP act -2.7.
For CCCCCC(=O)NNC(=O)c1ccc(-c2ccccc2)cc1 the results were LYP inh 2 7.5, PLAP act 1.2, sEH activator 3.6, sEH inh -3.1, EphB4 ephrin blk -1.1 and LYP act -2.3.
`O=C1OCCC1Sc1nc(-c2ccccc2)cs1` (stereo unspecified) gave LYP inh 2 -0.9, PLAP act 1.1, sEH activator 0.3, sEH inh 4.5, EphB4 ephrin blk 4.7 and LYP act 0.1.
For OC(COCC1COc2ccccc2O1)CN1CCN(c2ccccc2F)CC1 (stereo unspecified) the results were LYP inh 2 -3.0, PLAP act 1.3, sEH activator 47.1*, sEH inh -48.3, EphB4 ephrin blk -2.8 and LYP act 5.5.
For O=C(NC(C(=O)N/N=C/c1ccccc1)c1n[nH]c(=O)c2ccccc12)c1ccccc1 (stereo unspecified) the results were LYP inh 2 25.6*, PLAP act 1, sEH activator -1.5, sEH inh -1.3, EphB4 ephrin blk 1.5 and LYP act -24.2.
`CN1C(=O)Cc2cc(S(=O)(=O)N3CCOCC3)ccc21` gave LYP inh 2 7.6, PLAP act 1.6, sEH activator -3.4, sEH inh 6.1, EphB4 ephrin blk -7.0 and LYP act -5.3.
CC(/C=N/n1c(C2CCCCC2)n[nH]c1=S)=C\c1ccccc1 was read as LYP inh 2 25.6*, PLAP act 1.2, sEH activator -10.1, sEH inh 8.5, EphB4 ephrin blk -5.5 and LYP act -22.9.
For Cn1c(Cn2nnc(-c3ccccc3)n2)nnc1SCc1ccccc1Cl the results were LYP inh 2 1.4, PLAP act 1.1, sEH activator 4.1, sEH inh -3.5, EphB4 ephrin blk -9.7 and LYP act -0.5.
`N#Cc1nc(-c2ccc(OCc3ccccc3)cc2)oc1NCCN1CCOCC1` gave LYP inh 2 -1.6, PLAP act 0.9, sEH activator 13.1, sEH inh -14.4, EphB4 ephrin blk -5.2 and LYP act 1.7.
For CCCc1nnc(NC(=O)CSc2ncn[nH]2)s1 the results were LYP inh 2 -2.1, PLAP act 2.7*, sEH activator 12.3, sEH inh -10.6, EphB4 ephrin blk -2.7 and LYP act 3.4.
Screening CCc1nc(SCC(=O)Nc2ccnc3ccccc23)n[nH]1 returned LYP inh 2 -20.0, PLAP act 1.2, sEH activator -2.3, sEH inh 2.4, EphB4 ephrin blk 0.5 and LYP act 15.6.
Screening Cc1cc(C)n(-c2nc(-n3nc(C)cc3C)c3c4c(sc3n2)COC(C)(C)C4)n1 returned LYP inh 2 -4.4, PLAP act 1.5, sEH activator -8.2, sEH inh 7.8, EphB4 ephrin blk 5.3 and LYP act 2.6.
`CN(C(=O)CSc1nc2ccccc2n1CCc1ccccc1)C1CCS(=O)(=O)C1` (stereo unspecified) gave LYP inh 2 -4.3, PLAP act 2.3*, EphB4 ephrin blk -2.2 and LYP act 1.7.
`CN(C)S(=O)(=O)c1ccc(NC(=O)N2CCN(c3cccc(C(F)(F)F)c3)CC2)cc1` gave LYP inh 2 -9.4, PLAP act 2.1*, sEH activator -41.3, sEH inh 42.6, EphB4 ephrin blk -3.4 and LYP act 13.1.
For C=Cn1nc(C)c2ccccc2c1=O the results were LYP inh 2 -0.9, PLAP act 0.9, sEH activator -7.3, sEH inh 5.4, EphB4 ephrin blk 3.6 and LYP act 4.1.
